From PubChem BioAssay (NCATS)
Results filed as inconclusive are left out. Activity calls are given as the source filed them. Unless noted, calls come from the whole dose curve; as a rule, active = well fitted curve in the direction sought with a large enough effect; inconclusive = small, poorly fitted or top-dose-only effect, or another doubt; inactive = no such curve, though single readings can be large; an effect the other way counts as inactive or inconclusive.

Columns and labels:
[1] = Cell Viability - Jurkat (AID 426;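 active = dose-dependent loss of cell ATP signal giving a full or clear fitted curve, ranked by lower potency value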; note: potency is the fitted concentration of half-maximal effect); details: qHTS
How it was run: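 Jurkat (clone E6-1, human T-cell leukemia) cells, 5000/well in complete medium, were exposed to compound for 40 hr at 37 °C. Viability was read as intracellular ATP by CellTiter-Glo luminescence; AC50 came from Hill fits of concentration-response data.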

[2] = Cell Viability - Hek293 (AID 427;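 active = compounds whose dose-response curve shows a full or clear partial loss of cell viability, called from curve shape rather than a numeric limit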;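 note: potency is the fitted concentration of half-maximal effect; cells exposed to compound for 40 hours at 37 °C before reading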); details: qHTS
How it was run: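 Luminescent ATP read-out (CellTiter-Glo, 20 min RT) after 40 hr compound exposure at 37 °C in complete medium. Signal normalized to DMSO (basal) and 100 uM tamoxifen (100% inhibition); concentration-response fitted with the standard Hill equation to give AC50.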

[3] = Cell Viability - HepG2 (AID 433; calls by dose curve;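 note: potency is the fitted concentration of half-maximal effect; potency for ATP loss meaning cytotoxicity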); details: qHTS
How it was run: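 Read-out is luciferase-based quantitation of cellular ATP as a measure of viable HepG2 cells after 40 h treatment at 37 °C. Signal decrease is scaled between DMSO-only and 100 uM tamoxifen controls, with AC50 fitted by the Hill equation.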

[4] = Cell Viability - MRC5 (AID 434; calls by dose curve;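 note: potency is the fitted concentration of half-maximal effect; potency reflects cytotoxicity seen as loss of intracellular ATP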); details: MRC5 lung fibroblast viability, qHTS
How it was run: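 MRC5 normal human lung fibroblasts, 1500 cells/well, exposed to compound for 40 hr at 37 C. Cellular ATP was read by CellTiter-Glo luminescence; data normalized to DMSO and 100 uM tamoxifen, with AC50 from Hill fits.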

[5] = biological target: Mitogen-activated protein kinase 10 (Mus musculus) (UniProt Q61831); test: JNK3 AlphaScreen Assay (AID 530; active = well fitted curve in either direction with a large enough effect, not every such curve was filed as active;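 note: kinase came from lysate of stimulated human HepG2 cells; signal reports phosphorylation of biotinylated GST-cJun 1-79 at Ser73 with 10 µM ATP; % is set by controls: 0 for no effect and ±100 for the full control effect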)
How it was run: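 qHTS format: compounds tested as titrations against IL-1beta/TNF-alpha-activated HepG2 lysate JNK3 with biotin-GST-cJun substrate and 10 uM ATP at room temperature. Loss of anti-phospho-cJun AlphaScreen signal indicates inhibition.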

[6] = Cell Viability - N2a (AID 540); details: N2a mouse neuroblastoma cell viability; at 92.2 µM (top of the series);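 note: plate controls were DMSO alone for no effect and tamoxifen control for full effect; nearly all actives have a fitted effect of over 45% in size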
How it was run: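 Mouse neuroblastoma N2a cells (1500/well) were preincubated 5 hr at 37 °C, then exposed to compounds for 40 hr at 37 °C in complete medium. Viability was read as intracellular ATP by CellTiter-Glo luminescence; AC50 from Hill fits.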

[7] = Cell Viability - NIH 3T3 (AID 541); details: NIH 3T3 cell viability, qHTS; activity change, negative = cytotoxicity: at 92.2 µM (top of the series);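 note: plate controls were DMSO alone for no effect and tamoxifen positive control for full effect; nearly all actives have a fitted effect of over 25% in size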
How it was run: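 NIH 3T3 mouse embryo fibroblasts (1000 cells/well) were plated in complete medium and treated with compound for 40 hr at 37 °C. Viability was read as intracellular ATP by CellTiter-Glo luminescence; AC50 values came from Hill-equation fits of concentration-response data.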

[8] = Cell Viability - HUV-EC-C (AID 542); note: % is set by controls: 0 for no effect and ±100 for the full control effect; nearly all actives have a fitted effect of over 35% in size
How it was run: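 HUV-EC-C normal human vascular endothelial cells, 1000 cells/well, pre-incubated 5 hr at 37 °C, then exposed to compounds for 40 hr at 37 °C in complete medium. Viability measured as intracellular ATP by CellTiter-Glo luminescence; AC50 from Hill fits.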

[9] = Cell Viability - H-4-II-E (AID 543); note: % is set by controls: 0 for no effect and ±100 for the full control effect; nearly all actives have a fitted effect of over 35% in size
How it was run: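 Rat hepatoma H-4-II-E cells (1500/well) were plated, incubated 5 hr at 37 °C, then exposed to compounds for 40 hr at 37 °C. Cellular ATP was read by CellTiter-Glo luminescence; AC50 came from Hill-equation fits of concentration-response data.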

[10] = Cell Viability - SH-SY5Y (AID 544); details: SH-SY5Y neuroblastoma cell viability; viability change, negative = cytotoxic: at 92.2 µM (top of the series); note: nearly all actives have a fitted effect of over 55% in size
How it was run: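 Human neuroblastoma SH-SY5Y cells (1500/well) in complete medium were exposed to compounds for 40 hr at 37 °C; intracellular ATP was then quantified by CellTiter-Glo luminescence after 20 min at room temperature. AC50 came from Hill-equation concentration-response fits.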

[11] = Cell Viability - Renal Proximal Tubule (AID 545); details: renal proximal tubule cells viability; at 91.7 µM (top of the series), primary cells of rat origin unless noted; note: nearly all actives have a fitted effect of over 40% in size
How it was run: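 Luminescent ATP signal (CellTiter-Glo) served as the viability read-out after 40 hr compound exposure of freshly isolated rat proximal tubule cells at 37 °C. Concentration-dependent ATP loss was fitted with the Hill equation to give AC50.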

[12] = Cell Viability - Mesenchymal (AID 546);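 note: cells exposed to compound for 40 hours before reading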
How it was run: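 Human kidney mesenchymal cells from normal renal glomeruli, 1000 cells/well, rested 5 hr at 37 °C, then treated 40 hr at 37 °C in complete medium. Cellular ATP read by CellTiter-Glo luminescence; AC50 from Hill-equation fits.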

[13] = Cellular Toxicity (caspase-3) HepG2 (AID 654);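 note: cells exposed to compound for 16 hours before reading; 0% = DMSO alone and 100% = caspase signal from 100 µM tamoxifen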
How it was run: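 HepG2 cells (1500/well) in complete medium were treated with compounds for 16 hr at 37 °C. Caspase-3/7 activity was then read as luminescence from peptide-aminoluciferin cleavage. AC50 came from Hill fits, normalized to DMSO and 100 uM tamoxifen.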

[14] = Cellular Toxicity (caspase-3) Jurkat (AID 655); details: Jurkat caspase-3 activation, luminescence, DMSO = 0%, tamoxifen = 100%; at 92.2 µM (top of the series);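 note: cells exposed to compound for 16 h at 37 °C before reading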
How it was run: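 5000 Jurkat cells/well; compound 16 hr, 37 °C; Caspase-Glo 3/7 added, 20 min RT; luminescence read. Norm: DMSO = 0%, tamoxifen 100 uM = 100%. AC50, Hill model.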

[15] = Cellular Toxicity (caspase-3) HUV-EC-C (AID 656)
How it was run: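 qHTS; HUV-EC-C, 1000 cells/well; 5 hr settle, 16 hr cmpd, 37°C; Caspase-Glo 3/7, 20 min RT; luminescence. Norm: DMSO = 0%, tamoxifen 100 uM = 100%. Hill-fit AC50.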

[16] = Cellular Toxicity (caspase-3) SHSY5Y (AID 657)
How it was run: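 qHTS, SH-SY5Y, 1500 cells/well, 5 h pre-incubation 37 °C; compound 16 h 37 °C; Caspase-Glo 3/7 1 h RT; luminescence. Norm.: DMSO = 0, 10 uM staurosporine = 100%. Hill fit → AC50.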

[17] = Cellular Toxicity (caspase-3) BJ (AID 658);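 note: 0% = DMSO basal and 100% = 10 µM staurosporine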
How it was run: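 BJ human foreskin fibroblasts, 1000 cells/well, treated 16 hours at 37 °C in complete medium; caspase 3/7 activity by Caspase-Glo luminescence after 1 hr at room temperature. Normalized to DMSO and 10 uM staurosporine; AC50 from Hill fits.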

[18] = Cellular Toxicity (caspase-3) MRC-5 (AID 659);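 note: 0% = DMSO basal and 100% = 10 µM staurosporine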
How it was run: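 MRC-5 human normal lung fibroblasts, 1500 cells/well, treated 16 h at 37 °C in complete medium. Caspase 3/7 measured by Caspase-Glo luminescence after 1 h at room temperature. Normalized to DMSO and 10 uM staurosporine; AC50 from Hill fit.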

[19] = Cellular Toxicity (caspase-3) SK-N-SH (AID 661);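 note: 0% = DMSO basal and 100% = 10 µM staurosporine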
How it was run: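 SK-N-SH human neuroblastoma cells (1500/well) were treated with compounds for 16 hr at 37 °C in complete medium; caspase 3/7 activity was read by Caspase-Glo luminescence. AC50 came from Hill fits of data normalized to DMSO and 10 uM staurosporine.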

[20] = Cellular Toxicity (caspase-3) H-4-II-E (AID 663);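 note: cells exposed to compound for 16 hr before readout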
How it was run: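 Rat hepatoma H-4-II-E cells (1500/well) plated 5 hr, then exposed to compound titrations for 16 hr at 37 °C. Caspase-Glo 3/7 luminescence read after 20 min at RT; data normalized to DMSO and 100 uM tamoxifen, AC50 from Hill fits.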

[21] = Cellular Toxicity (caspase-3) Hek293 (AID 664);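 note: cells exposed to compound for 16 h at 37 °C before readout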
How it was run: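 HEK293 cells were exposed to compounds in complete medium for 16 hr at 37 °C, then caspase-3/7 activity was read by Caspase-Glo 3/7 luminescence after 20 min at room temperature. Data normalized to DMSO and 100 uM tamoxifen; AC50 from Hill fits.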

Cc1cccc(C#N)c1
inactive: Potency [1] > 92 µM | Potency [2] > 92 µM | Potency [3] > 92 µM | Potency [4] > 92 µM | outcome [5] | activity change, negative = cytotoxicity [6] -2.18% | activity change, negative = cytotoxicity [7] -15.8% | Potency [8] | Potency [9] | Potency [10] | activity change, negative = cytotoxicity [11] -8.34% | outcome [12] | outcome [13] | caspase-3 activation [14] 0.831% | outcome [15] | outcome [16] | outcome [17] | outcome [18] | outcome [19] | outcome [20] | outcome [21]
